Inconclusive results are not listed. Where a call stands in place of a potency, no number is given. Calls of active or inactive are those of the source. Calls come from the whole dose curve.
Target: Beta-2 adrenergic receptor (Homo sapiens) (UniProt P07550)
Test: Adrenergic beta2 receptor (ADRB2) small molecule agonists, cell-based qHTS assay (AID 1963593)
Settings: CHO-ADRB2 cells, cAMP HTRF, 30 min; series mostly up to 42.5 µM
Procedure, shortened: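 CHO cells stably over-expressing ADRB2 were plated overnight at 37C, then dosed with compounds plus a stimulation mix containing 100uM IBMX and 25uM Ro-20-1724 for 0.5hr at room temperature. cAMP was measured by HTRF competition, 1hr.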
Potency is the fitted concentration of half-maximal effect.

Chain of Beta-2 adrenergic receptor (Homo sapiens) (P07550 whole entry, looked up): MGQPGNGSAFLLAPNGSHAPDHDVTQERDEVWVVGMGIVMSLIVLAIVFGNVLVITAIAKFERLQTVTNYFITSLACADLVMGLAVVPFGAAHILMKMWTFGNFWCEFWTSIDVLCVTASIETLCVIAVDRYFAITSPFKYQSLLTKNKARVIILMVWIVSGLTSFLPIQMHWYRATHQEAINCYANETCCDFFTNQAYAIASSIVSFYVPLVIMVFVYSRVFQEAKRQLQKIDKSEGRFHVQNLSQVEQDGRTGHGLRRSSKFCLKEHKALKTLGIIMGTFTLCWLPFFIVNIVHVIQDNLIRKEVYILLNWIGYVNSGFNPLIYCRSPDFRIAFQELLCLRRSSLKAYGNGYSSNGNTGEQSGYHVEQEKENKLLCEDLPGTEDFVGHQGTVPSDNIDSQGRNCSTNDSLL

CC1(c2ccccc2)OC(C(=O)O)=CC1=O (stereo unspecified)
Potency: inactive

CCCCCCCCCCCC(=O)Cl
Potency: inactive

CCOc1cc(OCC)c(C(C)=O)cc1OCC
Potency: inactive

CCC1NC(=O)c2cc(S(N)(=O)=O)c(Cl)cc2N1 (stereo unspecified)
Potency: inactive

O=C(O)Cc1cn(-c2ccccc2)nc1-c1ccc(Cl)cc1
Potency: inactive

CCCN(CCC)CCc1cccc2c1CC(=O)N2
Potency: inactive

CCCCCCC(CCCCCCCCCCC(=O)OCC(COC(C)=O)OC(C)=O)OC(C)=O (stereo unspecified)
Potency: inactive

CCCOC(=O)c1ccc(N)cc1
Potency: inactive

C=COCC(C)C
Potency: inactive

CN(C)CCc1c[nH]c2ccc(C[C@H]3COC(=O)N3)cc12
Potency: inactive

CCCCCCCCCCCCCCCCOP(=O)([O-])OCC[N+](C)(C)C
Potency: inactive

NNc1nc(-c2ccc([N+](=O)[O-])cc2)cs1
Potency: inactive

CC[N+](CC)(CC)CCOc1cccc(OCC[N+](CC)(CC)CC)c1OCC[N+](CC)(CC)CC
Potency: inactive

O=C(Cn1ccnc1[N+](=O)[O-])NCCO
Potency: inactive

CC(=O)OC1CCC(C(C)(C)C)CC1 (stereo unspecified)
Potency: inactive

O=C(O)CCN(C1(C(=O)NO)CCCC1)S(=O)(=O)c1ccc(Oc2ccc(F)cc2)cc1
Potency: inactive

CC(=O)OCC(=O)[C@@]1(O)CCC2C3CCC4=CC(=O)CC[C@]4(C)C3[C@@H](O)C[C@@]21C (stereo partly specified)
Potency: inactive

COc1ccccc1OCC(O)COC(N)=O (stereo unspecified)
Potency: inactive

O=C(Nc1ccc2c(O)c(N=Nc3ccc(N=Nc4ccc(S(=O)(=O)O)cc4)cc3)c(S(=O)(=O)O)cc2c1)c1ccccc1
Potency: inactive

C=CC(=O)OCC(CO)(COCC(COC(=O)C=C)(COC(=O)C=C)COC(=O)C=C)COC(=O)C=C
Potency: 30.3 µM (active)

O=C(N[C@@H](Cc1ccccc1)[C@@H](O)C(=O)N1C[C@@H](O)[C@@H](O)C1)c1cc2cc(Cl)ccc2[nH]1
Potency: inactive

CCCCCc1ccc(N)cc1
Potency: inactive

CO[C@@H]1COCC[C@@H]1N[C@@H]1CC[C@@](C(=O)N2CCc3ncc(C(F)(F)F)cc3C2)(C(C)C)C1
Potency: inactive

c1ccc(SSc2ccccc2)cc1
Potency: inactive

CC(C)=CCC1=C(O)c2ccccc2C(=O)C1=O
Potency: inactive

NS(=O)(=O)c1cc(C(=O)O)cc(N2CCCC2)c1Oc1ccccc1
Potency: inactive

O=C1CC2(CCCC2)CC(=O)N1CCNCC1COc2ccccc2O1 (stereo unspecified)
Potency: inactive

CCC1C(=O)OCC1Cc1cncn1C (stereo unspecified)
Potency: inactive

c1cnc2c(n1)CCCC2
Potency: inactive

Cc1cc(OI)c(C(C)C)cc1-c1cc(C(C)C)c(OI)cc1C
Potency: inactive

Cc1nc2ccccc2n1Cc1ccc(Cl)cc1
Potency: inactive

CC/C=C\CCOC(=O)c1ccccc1O
Potency: inactive

CN(C(=O)CCCOc1ccc2[nH]c(=O)ccc2c1)C1CCCCC1
Potency: inactive

O=C(O)c1cc(C(=O)O)c(C(=O)O)cc1C(=O)O
Potency: inactive

CNCc1ccccc1
Potency: inactive

CC(=O)O[C@@H]1CC2CCC1(C)C2(C)C (stereo partly specified)
Potency: inactive

C[Si](C)(CCCN)O[Si](C)(C)CCCN
Potency: inactive

Cc1ccccc1C(=O)Nc1ccc(C(=O)N2CCCC(N(C)C)c3ccccc32)cc1 (stereo unspecified)
Potency: inactive

O=C(O)P(=O)(O)O
Potency: inactive

Cc1nccn1CC1CCc2c(c3ccccc3n2C)C1=O (stereo unspecified)
Potency: inactive

NS(=O)(=O)Cc1noc2ccccc12
Potency: inactive

— PubChem BioAssay (Tox21)
